Consider 14 compounds from PubChem BioAssay (EPA / NIEHS).

The target in test [1] is Bile acid receptor (Homo sapiens) (UniProt Q96RI1). Description: ATG_FXR_TRANS: Attagene TRANS-FACTORIAL HepG2 Assay for Farnesoid X Receptor (FXR) (AID 2282979).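 Note: hits raise reporter mRNA above DMSO so AC50 marks FXR activation.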 To be noted: HepG2 Attagene TRANS FXR-GAL4 reporter transcription. In short, it runs like this: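 After 24 h chemical treatment of transfected HepG2 cells, GAL4-UAS reporter transcripts driven by an exogenous FXR-GAL4 fusion were measured by RT-PCR and capillary electrophoresis. Increases over DMSO were fitted.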
Sequence of Bile acid receptor (Homo sapiens) (Q96RI1 whole entry, looked up, the tested form may be a part): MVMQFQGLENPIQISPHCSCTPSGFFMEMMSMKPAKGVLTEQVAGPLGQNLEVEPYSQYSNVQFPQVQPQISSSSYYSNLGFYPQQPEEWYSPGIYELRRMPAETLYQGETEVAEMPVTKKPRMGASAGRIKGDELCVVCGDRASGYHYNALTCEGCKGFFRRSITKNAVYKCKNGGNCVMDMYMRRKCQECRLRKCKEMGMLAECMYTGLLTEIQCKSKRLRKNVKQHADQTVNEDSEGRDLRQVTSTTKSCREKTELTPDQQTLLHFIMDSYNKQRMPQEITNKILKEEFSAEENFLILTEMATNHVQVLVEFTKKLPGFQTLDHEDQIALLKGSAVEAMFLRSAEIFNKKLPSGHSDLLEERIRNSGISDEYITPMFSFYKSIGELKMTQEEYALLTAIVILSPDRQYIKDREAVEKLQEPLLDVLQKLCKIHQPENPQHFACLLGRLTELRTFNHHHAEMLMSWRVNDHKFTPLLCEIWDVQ

The target of test [2] is Oxysterols receptor LXR-beta (Homo sapiens) (UniProt P55055). Description: ATG_LXRb_TRANS: Attagene TRANS-FACTORIAL HepG2 Assay for human Liver X Receptor beta (LXRb) (AID 2282981). To be noted: HepG2 Attagene TRANS GAL4-LXRb reporter, mRNA. In a few lines: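 Readout: fluorescent reporter mRNA fragments resolved by capillary electrophoresis after RT-PCR. System: transiently transfected human HepG2, exogenous LXRb-Gal4 chimera driving GAL4-UAS reporter, 24 h dosing. Activity fitted upward against DMSO baseline.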
Sequence of Oxysterols receptor LXR-beta (Homo sapiens) (P55055 whole entry, looked up, the tested form may be a part): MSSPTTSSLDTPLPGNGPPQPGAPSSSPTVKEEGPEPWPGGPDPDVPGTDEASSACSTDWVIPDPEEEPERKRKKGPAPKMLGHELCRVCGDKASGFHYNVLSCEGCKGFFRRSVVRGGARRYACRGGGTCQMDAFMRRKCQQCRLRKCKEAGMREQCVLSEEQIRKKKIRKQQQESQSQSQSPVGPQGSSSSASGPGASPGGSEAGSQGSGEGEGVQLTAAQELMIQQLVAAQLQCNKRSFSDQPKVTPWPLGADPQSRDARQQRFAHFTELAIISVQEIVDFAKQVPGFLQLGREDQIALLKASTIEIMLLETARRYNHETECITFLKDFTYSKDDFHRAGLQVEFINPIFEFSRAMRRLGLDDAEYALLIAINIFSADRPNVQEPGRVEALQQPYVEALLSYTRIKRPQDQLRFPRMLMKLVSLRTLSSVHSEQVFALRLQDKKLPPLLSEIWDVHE

Test [3] concerns the target human Thyroid Receptor alpha (THRa1), THRA (gene 7067) (UniProt P10827). Description: ATG_THRa1_TRANS: Attagene TRANS-FACTORIAL HepG2 Assay for human Thyroid Receptor alpha (THRa1) (AID 2283014). In short, it runs like this:
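Measured here is mRNA from a GAL4-UAS reporter in transfected HepG2 cells carrying a Gal4-fused receptor, 24 h post-dose. DMSO served as negative control and baseline.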

The target in test [4] is Estrogen receptor beta (Homo sapiens) (UniProt Q92731). Put plainly: OT_ER_ERbERb_1440: Odyssey Thera (OT) 24-hour HEK293T Protein-Complementation Assay for Estrogen Receptor-beta/-beta Homodimer (AID 2283380).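 Note: scored as signal increase over DMSO baseline for both agonists and antagonists.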 In short, it runs like this: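 HEK293T cells stably expressing ER beta LBD (aa 310-547) homodimer fragment-complementation reporter, dosed 24 h. Cells formaldehyde-fixed, Draq5-stained; gain in nuclear (agonist) or nuclear plus cytoplasmic (antagonist) fluorescence versus DMSO read by laser scanning cytometry.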
Sequence of Estrogen receptor beta (Homo sapiens) (Q92731 whole entry, looked up, the tested form may be a part): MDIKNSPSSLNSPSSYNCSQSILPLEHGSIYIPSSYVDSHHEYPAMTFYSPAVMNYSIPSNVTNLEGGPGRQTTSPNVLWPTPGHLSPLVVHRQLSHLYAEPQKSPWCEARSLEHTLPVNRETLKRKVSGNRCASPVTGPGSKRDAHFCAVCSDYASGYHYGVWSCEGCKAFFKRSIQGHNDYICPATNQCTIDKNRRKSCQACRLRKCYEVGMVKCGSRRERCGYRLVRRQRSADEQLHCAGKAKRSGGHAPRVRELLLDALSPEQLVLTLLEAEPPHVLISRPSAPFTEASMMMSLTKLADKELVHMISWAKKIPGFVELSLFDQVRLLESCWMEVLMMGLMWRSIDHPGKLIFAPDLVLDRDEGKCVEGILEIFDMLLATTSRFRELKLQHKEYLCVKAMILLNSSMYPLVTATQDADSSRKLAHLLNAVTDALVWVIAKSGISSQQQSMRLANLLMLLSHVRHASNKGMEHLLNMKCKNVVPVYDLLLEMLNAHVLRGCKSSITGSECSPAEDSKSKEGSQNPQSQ

In test [5] the target is Retinoic acid receptor RXR-alpha (Homo sapiens) (UniProt P19793). Put plainly: OT_NURR1_NURR1RXRa_0480: Odyssey Thera (OT) 8-hour HEK293T Protein Complementation Assay for Nurr1/retinoid X receptor (RXR) (AID 2283385). In a few lines:
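Read-out: fluorescence from protein-fragment complementation between Nurr1 and RXRα in human HEK293T cells, 8 h after dosing. DMSO served as negative control; increased signal counted as activity.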

Test [6] shares this target. Put plainly: OT_NURR1_NURR1RXRa_1440: Odyssey Thera (OT) 24-hour HEK293T Protein Complementation Assay for Nurr1/retinoid X receptor (RXR) (AID 2283386). In a few lines:
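Fluorescence PCA read-out; HEK293T; 24 h post-dose; bait/prey fused to reporter fragments; gain-of-signal fit vs DMSO negative control.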

The target of test [7] is Peroxisome proliferator-activated receptor gamma (Homo sapiens) (UniProt P37231). Put plainly: OT_PPARg_PPARgSRC1_0480: Odyssey Thera (OT) 8-hour Protein-Complementation Assay for Peroxisome Proliferator-activated Receptor Gamma / SRC-1 Co-activator (AID 2283387).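 Note: nuclear to cytoplasmic split Venus YFP fluorescence ratio reporting PPARg SRC-1 interaction.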 In short, it runs like this:
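HEK293T transiently transfected with PPARg and SRC-1 fused to Venus YFP fragments, compounds 8 h at 37C. Fixed, Draq5-stained cells imaged; nuclear/cytoplasmic 488 nm fluorescence ratio over at least 350 cells per image; gain fitted versus DMSO.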

Test [8] shares this target. Put plainly: OT_PPARg_PPARgSRC1_1440: Odyssey Thera (OT) 24-hour Protein-Complementation Assay for Peroxisome Proliferator-activated Receptor Gamma/ SRC-1 Co-activator (AID 2283388). In a few lines: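 Cells carrying the PPARg/SRC-1 fragment-complementation reporter receive compound for 24 hours, are fixed and counterstained with Draq5, then imaged. Increased nuclear relative to cytoplasmic YFP fluorescence above DMSO baseline indicates binding activity.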

The target of test [9] is Estrogen receptor beta (Homo sapiens) (UniProt Q92731). Put plainly: OT_ER_ERbERb_0480: Odyssey Thera (OT) 8-hour HEK293T Protein-Complementation Assay for Estrogen Receptor-beta/-beta Homodimer (AID 2283357).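 Note: active means signal gain over DMSO baseline.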 In a few lines:
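Homodimerization of ER-beta LBD measured by protein-fragment complementation in HEK293T; 8 h dosing; fixed, Draq5 counterstain; fluorescence intensity gain over DMSO baseline, positive fitting direction; laser scanning cytometry.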

The nature of test [10]: ACEA_AR_agonist_AUC_viability: ACEA Biosciences xCELLigence Real-Time Cell Analysis on Androgen Receptor Agonism for Viability (AID 2283775).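 For AC50: viability read 80 hours after compound addition.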 In short, it runs like this: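 Viability endpoint from xCELLigence impedance in 22Rv1 prostate cells at 80 h. Eight-point series, 100 uM maximum final.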
Test [11] is described as follows: ATG_GAL4_TRANS: Attagene TRANS-FACTORIAL HepG2 Assay for GAL4 (Internal Marker) (AID 2282976). To be noted: HepG2 Attagene TRANS GAL4 internal marker reporter. In short, it runs like this: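 Liver HepG2 line bearing multiplexed GAL4-UAS reporter constructs; 24 h chemical treatment. Transcripts were quantified as fluorescent fragments on capillary electrophoresis after RT-PCR and HpaI cut, with activity fitted upward from DMSO.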

The nature of test [12]: ATG_ERE_CIS: Attagene CIS-FACTORIAL HepG2 Assay for Estrogen Response Element (ERE) (AID 2282940; active = hit-call score of the fitted dose curve at least 0.9, where 1 is the maximum; inactive = score below 0.9). To be noted: HepG2 ERE cis-reporter, Attagene RNA transcript; actives raise or lower the signal. In a few lines: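 Cells used were human hepatoma HepG2, transfected with multiple reporter transcription units under cis-regulatory promoters. Reporter mRNA, read 24 h post-dosing via fluorescent RT-PCR products on capillary electrophoresis, was fitted bidirectionally relative to DMSO.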

A short description of test [13]: BSK_3C_TissueFactor: BioMAP Diversity Plus: 3C Assay for Tissue Factor Biomarker Activity (AID 2282997; active = hit-call score of the fitted dose curve at least 0.9, where 1 is the maximum; inactive = score below 0.9). To be noted: BioMAP 3C HUVEC, tissue factor biomarker readout; actives raise or lower the signal. In short, it runs like this:
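In this endothelial system, HUVEC are treated for 24 h and Tissue Factor is assessed by ELISA, normalised to DMSO.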

Test [14] can be described thus: BSK_3C_uPAR: BioMAP Diversity Plus: 3C Assay for Urokinase-type plasminogen activator receptor (uPAR) Biomarker Activity (AID 2282998; active = hit-call score of the fitted dose curve at least 0.9, where 1 is the maximum; inactive = score below 0.9). The conditions noted are these: BioMAP 3C HUVEC, uPAR biomarker ELISA; actives raise or lower the signal. In a few lines: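 Dose primary human umbilical vein endothelial cells, incubate 24 h, measure cell-surface uPAR by ELISA, then fit the signal in both directions against the DMSO negative control.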
Background: ELISA stands for enzyme-linked immunosorbent assay.

Test [15] is described as follows: BSK_4H_Eotaxin3: BioMAP Diversity Plus: 4H Assay for Eotaxin 3 Biomarker Activity (AID 2283000; active = hit-call score of the fitted dose curve at least 0.9, where 1 is the maximum; inactive = score below 0.9;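 for outcome: CCL26 protein level quantified by ELISA in parallel with SRB cytotoxicity check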). To be noted: primary human endothelial cells (HUVEC); actives raise or lower the signal. In a few lines: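 ELISA quantitation of CCL26 (Eotaxin-3) protein from chemically dosed human vascular endothelial cells at 24 h; increases and decreases both scored relative to DMSO-treated baseline.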

Read-out in test [16]: Interleukin-1 alpha (IL1a), IL1A (gene 3552)
Description: BSK_BE3C_IL1a: BioMAP Diversity Plus: BE3C Assay for Interleukin-1 alpha (IL1a) Biomarker Activity (AID 2283016; active = hit-call score of the fitted dose curve at least 0.9, where 1 is the maximum; inactive = score below 0.9). The conditions noted are these: primary human bronchial epithelial cells; actives raise or lower the signal. In short, it runs like this: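 ELISA read-out of IL-1a from human lung bronchial epithelial primary cells, 24 h post-dose. Gain or loss of signal fitted relative to DMSO negative control.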

Read-out in test [17]: Monocyte Chemoattractant Protein-1 (MCP1), CCL2 (gene 6347)
Put plainly: BSK_3C_MCP1: BioMAP Diversity Plus: 3C Assay for Monocyte Chemoattractant Protein-1 (MCP1) Biomarker Activity (AID 2283017; active = hit-call score of the fitted dose curve at least 0.9, where 1 is the maximum; inactive = score below 0.9). The conditions noted are these: primary human endothelial cells (HUVEC); actives raise or lower the signal. In a few lines: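 Using human vascular primary endothelium, researchers measured MCP-1 by ELISA 24 h after treatment, with DMSO serving as negative control for bidirectional fitting.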

Read-out in test [18]: Interleukin-8 (IL8), CXCL8 (gene 3576)
Description: BSK_3C_IL8: BioMAP Diversity Plus: 3C Assay for Interleukin-8 (IL8) Biomarker Activity (AID 2283020; active = hit-call score of the fitted dose curve at least 0.9, where 1 is the maximum; inactive = score below 0.9). To be noted: primary human endothelial cells (HUVEC); actives raise or lower the signal. In a few lines:
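HUVEC, 3C stimulation; 24 h compound exposure; IL-8 read by ELISA; gain or loss of signal fitted relative to DMSO control.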

Read-out in test [19]: Monokine induced gamma interferon (MIG), CXCL9 (gene 4283)
Description: BSK_3C_MIG: BioMAP Diversity Plus: 3C Assay for Monokine induced gamma interferon (MIG) Biomarker Activity (AID 2283021; active = hit-call score of the fitted dose curve at least 0.9, where 1 is the maximum; inactive = score below 0.9). The conditions noted are these: primary human endothelial cells (HUVEC); actives raise or lower the signal. In short, it runs like this:
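HUVEC, 3C system; 24 h chemical exposure; MIG by ELISA; bidirectional fit vs DMSO baseline.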

A short description of test [20]: ACEA_AR_antagonist_AUC_viability: ACEA Biosciences xCELLigence Real-Time Cell Analysis on Androgen Receptor Antagonism for Viability (AID 2283776).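 Note: area under impedance growth curve at 80 h after dosing as viability; hits lower the growth signal relative to DMSO meaning cytotoxicity.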 In a few lines: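 22Rv1 human prostate cancer cells were seeded on electrode plates, monitored overnight, then exposed to eight 1:4 dilutions from 100 uM final. Impedance-based growth kinetics at 80 h gave an AUC viability endpoint normalized to DMSO.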

Structures are written as SMILES. Inconclusive results are not listed. Activity calls are given as the source filed them. Rule for the calls, unless noted: active = hit-call score of the fitted dose curve at least 0.9, where 1 is the maximum; inconclusive = response in the unintended direction; inactive = score below 0.9.

One may read the AC50 as the concentration giving half of the maximal activity seen.

Sequence of human Thyroid Receptor alpha (THRa1), THRA (gene 7067) (P10827 whole entry, looked up, the tested form may be a part): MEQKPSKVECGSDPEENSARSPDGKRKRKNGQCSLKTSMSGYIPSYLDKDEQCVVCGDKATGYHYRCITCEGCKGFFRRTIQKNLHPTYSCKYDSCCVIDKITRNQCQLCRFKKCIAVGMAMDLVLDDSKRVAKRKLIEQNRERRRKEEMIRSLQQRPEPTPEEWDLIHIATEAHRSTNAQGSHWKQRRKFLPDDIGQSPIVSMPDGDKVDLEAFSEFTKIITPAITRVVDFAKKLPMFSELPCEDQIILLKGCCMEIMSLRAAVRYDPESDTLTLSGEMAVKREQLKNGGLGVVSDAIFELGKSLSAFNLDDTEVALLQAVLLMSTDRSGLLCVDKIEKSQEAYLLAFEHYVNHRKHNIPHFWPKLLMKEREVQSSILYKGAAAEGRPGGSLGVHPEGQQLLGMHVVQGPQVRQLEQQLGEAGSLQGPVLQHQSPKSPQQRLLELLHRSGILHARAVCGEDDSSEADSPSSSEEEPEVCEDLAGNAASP
Sequence of Retinoic acid receptor RXR-alpha (Homo sapiens) (P19793 whole entry, looked up, the tested form may be a part): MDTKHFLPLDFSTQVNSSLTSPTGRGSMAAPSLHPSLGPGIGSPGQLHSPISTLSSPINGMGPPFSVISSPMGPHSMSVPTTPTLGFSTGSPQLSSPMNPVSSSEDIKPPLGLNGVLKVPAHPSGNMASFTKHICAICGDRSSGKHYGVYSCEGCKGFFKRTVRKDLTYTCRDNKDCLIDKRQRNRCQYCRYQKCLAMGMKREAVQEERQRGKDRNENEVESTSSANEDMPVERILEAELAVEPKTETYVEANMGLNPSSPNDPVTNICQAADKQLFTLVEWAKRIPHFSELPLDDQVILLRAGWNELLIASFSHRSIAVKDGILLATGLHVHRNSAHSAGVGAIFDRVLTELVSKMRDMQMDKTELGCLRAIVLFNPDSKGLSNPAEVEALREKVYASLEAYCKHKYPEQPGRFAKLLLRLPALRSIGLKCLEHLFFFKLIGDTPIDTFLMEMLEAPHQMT
Sequence of Peroxisome proliferator-activated receptor gamma (Homo sapiens) (P37231 whole entry, looked up, the tested form may be a part): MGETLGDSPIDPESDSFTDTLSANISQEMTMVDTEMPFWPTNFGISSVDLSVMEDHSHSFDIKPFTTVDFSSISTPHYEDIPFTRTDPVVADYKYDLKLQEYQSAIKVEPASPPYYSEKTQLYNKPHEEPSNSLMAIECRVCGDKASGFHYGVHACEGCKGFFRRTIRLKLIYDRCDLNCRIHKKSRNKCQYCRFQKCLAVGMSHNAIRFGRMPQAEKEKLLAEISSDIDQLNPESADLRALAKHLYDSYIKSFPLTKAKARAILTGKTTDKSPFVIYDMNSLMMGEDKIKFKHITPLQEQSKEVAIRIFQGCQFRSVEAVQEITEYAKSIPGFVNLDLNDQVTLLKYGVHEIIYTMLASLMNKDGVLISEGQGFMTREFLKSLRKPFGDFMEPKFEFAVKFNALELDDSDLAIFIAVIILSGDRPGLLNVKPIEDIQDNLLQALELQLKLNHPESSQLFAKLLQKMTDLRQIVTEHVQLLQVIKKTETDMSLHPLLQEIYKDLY

For the compound `CCOP(=O)(OCC)Oc1ccc([N+](=O)[O-])cc1`, the outcome in test [1], in test [2], in [3], in [4], in [5] and in test [6] was inactive. The compound was classed as inactive in test [7] and in test [8].

For the compound `CCOP(O)OCC`, the outcome in [3], in [9], in test [4], in [6], in test [7] and in test [8] was inactive. In addition, the compound was classed as inactive in [10].

Turning to `Cc1ccccc1CCl`, in test [11], the outcome was inactive.

As for `CC1(C)CC(=O)CC(C)(C)N1[O]`, the result in [11] and in [1] was inactive.

As to `CCC[N+](=O)[O-]`, the compound was called inactive in test [2].

Turning to `O=C(CCN1CC1)OCC(CO)(COC(=O)CCN1CC1)COC(=O)CCN1CC1`, in [1], the call was inactive.

Consider `CNC(=O)Oc1cc(C)c(SC)c(C)c1`, for which the figures for the AC50 in test [12] and in test [15] were 26.5 µM (active) and 20 µM (active), respectively. Also, the result in [13], in test [14], in test [16], in test [17], in [18] and in [19] was inactive.

`C=CC(=O)OCC(CC)CCCC` (configuration not stated): the outcome in test [11], in [14], in test [15], in test [16], in test [19] and in test [9] was inactive. Besides, the compound was classed as inactive in test [4], in test [5], in test [6], in [7], in [8] and in test [20]. Besides, the AC50 was 28.9 µM (active) in test [13], 20 µM (active) in test [17], 20 µM (active) in test [18] and 4.45 µM (active) in test [10].

As for `O=C(O)COc1ccccc1`, the call in test [12] and in test [2] was inactive.

On to `O=C(NC(=O)c1c(F)cccc1F)Nc1ccc(Oc2ccc(C(F)(F)F)cc2Cl)cc1F`, for which the outcome in test [1], in test [3], in test [9], in [4], in test [7] and in test [8] was inactive. In addition, the outcome in test [10] and in [20] was inactive. For the same compound, the AC50 in test [6] was 31.3 µM (active).

As to `C[N+](=O)[O-]`, the compound was called inactive in test [12] and in test [11].

Take `CN(C)C(=O)C(c1ccccc1)c1ccccc1`: the compound was called inactive in test [11], in test [9], in [4], in [5], in test [6] and in test [7]. The compound was classed as inactive in test [8], in [10] and in test [20].

`CC(C)CCCCCCCOP(=O)(Oc1ccccc1)Oc1ccccc1`: the half-maximal activity concentration (AC50) in [12] is 27.5 µM (active); in [13] it was 9.9 µM (active); in test [14] it was 12.1 µM (active); in test [15], 20 µM (active); in test [16], 5.34 µM (active); in test [17], 10.7 µM (active). Further, the concentration at half-maximal activity (AC50) in test [18] is 20 µM (active). The compound was classed as inactive in [11], in [1] and in test [19].

Consider `CCC(C)(C)O`, for which the call in test [12] was inactive.
